Experimental data reported in article PMC5540273 (PLoS ONE, 2017).

How the values were obtained:
Conditions in all cases: concentration: 1 μM,replicates: in singlicate; n = 1
[1] = system: CDK8
[2] = system: CDK9
[3] = system: CDKL1
[4] = system: CDKL2
[5] = system: CDKL3
[6] = system: CDKL5
[7] = system: CHEK1
[8] = system: CHEK2
[9] = system: CIT
[10] = system: CLK1
[11] = system: CLK2
[12] = system: CLK3
[13] = system: CLK4
[14] = system: CSF1R-autoinhibited
[15] = system: CSF1R
[16] = system: CSK
[17] = system: CSNK1A1L
[18] = system: CSNK1A1
[19] = system: CSNK1D
[20] = system: CSNK1E
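Further: KINOMEscan kinase panel screen.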

SMILES	%Inh [1]	%Inh [2]	%Inh [3]	%Inh [4]	%Inh [5]	%Inh [6]	%Inh [7]	%Inh [8]	%Inh [9]	%Inh [10]	%Inh [11]	%Inh [12]	%Inh [13]	%Inh [14]	%Inh [15]	%Inh [16]	%Inh [17]	%Inh [18]	%Inh [19]	%Inh [20]
Cn1ccc2ncnc(Oc3ccc(NC(=O)Nc4cccc(C(F)(F)F)c4)c(Cl)c3)c21	95.9%	2%	29%	8%	6%	0%	0%	0%	57%	0%	1%	0%	0%	18%	99.5%	15%	0%	0%	0%	0%
C[C@@H](Oc1cc(-n2cnc3cc(-c4ccncc4)ccc32)sc1C(N)=O)c1ccccc1Cl [GSK479719]	12%	4%	21%	33%	0%	0%	4%	0%	24%	73%	28%	5%	68%	0%	29%	0%	15%	0%	17%	8%
CCn1c(-c2nonc2N)nc2cncc(CNC3CCNCC3)c21.Cl [SB-747651]	24%	0%	0%	20%	0%	0%	48%	0%	24%	31%	17%	7%	56%	0%	10%	0%	19%	0%	26%	21%
CS(=O)c1ccc(-c2coc3ccc(-c4n[nH]c(=O)o4)cc23)cc1 (stereo not drawn)	91.1%	0%	10%	0%	12%	0%	0%	42%	0%	20%	25%	3%	33%	10%	4%	0%	7%	7%	0%	0%
Cc1cccc(-c2nc(Nc3ccncc3)c3sccc3n2)n1 [GW869641]	8%	11%	22%	0%	15%	31%	0%	0%	96.6%	4%	15%	23%	22%	42%	10%	7%	17%	65%	90%	94.9%
COc1cc2ncn(-c3cc(OCC4CCCCC4)c(C(N)=O)s3)c2cc1OC [GSK204559]	5%	0%	0%	1%	0%	0%	0%	0%	10%	35%	2%	5%	33%	0%	19%	0%	22%	0%	10%	0%
CS(=O)(=O)Nc1ccc(-c2ccnc3[nH]ccc23)cc1 [GSK993273]	18%	0%	0%	19%	0%	0%	0%	0%	57%	96.7%	94.8%	58%	96.3%	0%	32%	0%	21%	5%	20%	33%
COc1cc2nccc(Nc3ccc(Oc4ccccc4)cc3)c2cc1OC.Cl [GI261656]	38%	0%	0%	10%	0%	0%	0%	67%	0%	19%	0%	0%	0%	26%	14%	91.9%	0%	0%	0%	41%
CC(C(=O)NC1CCN(c2ccnc(Nc3ccc(F)cc3)n2)C1)c1ccc(Cl)cc1 (stereo not drawn) [GSK1379713]	23%	0%	0%	1%	0%	0%	15%	0%	28%	15%	0%	0%	8%	0%	0%	0%	3%	22%	0%	3%
Cl.Nc1n[nH]c2cc(-c3ccccn3)ccc12 [GSK2189892]	13%	7%	4%	24%	0%	0%	18%	0%	25%	23%	0%	18%	31%	0%	8%	0%	0%	0%	0%	21%
CC(=O)c1c(-c2ccncc2)[nH]c(-c2ccncc2)c1C [GW493036]	0%	87%	0%	43%	16%	35%	83%	0%	100%	99.8%	82%	65%	96.1%	19%	12%	8%	79%	93.4%	93.7%	90%
COC(=O)c1cccc(NC(=O)NC2CCN(c3ccnc(NCc4ccc(F)cc4)n3)CC2)c1 [GSK1379860]	23%	0%	0%	11%	0%	4%	18%	0%	33%	28%	0%	11%	10%	12%	1%	0%	23%	0%	4%	37%
C[C@@H](Oc1cc(-n2cnc3ccc(-c4ccncc4)cc32)sc1C(N)=O)c1ccccc1Cl [GSK483724]	57%	3%	16%	78%	32%	0%	0%	0%	98.8%	98.2%	83%	37%	97.1%	0%	14%	11%	17%	0%	28%	44%
NC(=O)c1ccc(-c2cc3ncnc(SCC(=O)O)c3s2)cc1	0%	72%	7%	0%	0%	0%	0%	0%	3%	82%	52%	10%	87%	37%	5%	0%	0%	0%	3%	0%
CC(=O)Nc1nc2cnc(Nc3cc(NC(=O)c4cccc(CC(C)(C)C#N)c4)ccc3C)nc2s1	67%	10%	50%	99.5%	41%	0%	0%	28%	68%	0%	0%	0%	7%	28%	99.7%	7%	11%	31%	6%	0%
FC(F)(F)c1cc(Br)cc(Nc2nccc(-c3cnn4ncccc34)n2)c1 [GW810578]	2%	97.8%	47%	96.2%	97.4%	95.3%	0%	17%	6%	99.2%	95.6%	79%	85%	0%	61%	17%	68%	58%	91.9%	75%
O=C(Nc1ccccc1)c1cccc(Oc2ccc3nccn3n2)c1	0%	94.6%	0%	20%	0%	0%	0%	0%	32%	0%	20%	0%	0%	0%	81%	0%	0%	0%	0%	0%
Cc1n[nH]c2cc(Nc3ccnc(Nc4cccc(CN5CCOCC5)c4)n3)ccc12 [GW682569]	35%	4%	2%	17%	0%	0%	0%	27%	35%	29%	3%	11%	0%	68%	87%	27%	0%	0%	10%	19%
CCN1CCN(CCCC(=O)Nc2n[nH]c3nc(-c4ccc(O)cc4)c(Br)cc23)CC1 [SB-731579]	14%	0%	23%	73%	2%	86%	0%	15%	63%	47%	8%	66%	45%	0%	0%	0%	0%	5%	0%	0%
CN(c1ccccc1CNc1nc(Nc2ccc3c(c2)CC(=O)N3)ncc1C(F)(F)F)S(C)(=O)=O	0%	40%	13%	8%	0%	0%	0%	0%	10%	95%	84%	23%	84%	2%	17%	3%	9%	19%	0%	1%
C[C@@H]1CCN(C(=O)N2CCCC2)C[C@@H]1N(C)c1ncnc2[nH]ccc12	24%	0%	24%	11%	0%	5%	9%	0%	13%	4%	8%	0%	24%	0%	0%	0%	0%	27%	0%	13%
